The values that follow come from PubChem BioAssay (NCI).

SMILES strings stand for the structures. Compounds without any hit were thinned out: in the full panel of roughly 83,000, 20% have a hit.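 Values shown are percent growth following 48 h exposure of cells in 96-well plates to a single concentration of compound; below 10 was considered active.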 A number with no mark means an inactive call. The source made the active and inactive calls.

Among the test systems are DU-145 prostate; K-562 leukemia; MALME-3M melanoma; MDA-MB-231 breast; RXF 393 renal; SF-268 CNS; SF-295 CNS; SF-539 CNS; UACC-257 melanoma; M14 melanoma; HCT-15 colon; HT29 colon; SNB-75 CNS; SNB-19 CNS; U251 CNS; PC-3 prostate; SK-MEL-5 melanoma; UACC-62 melanoma; LOX IMVI melanoma; SK-MEL-28 melanoma.
Holding throughout (test): NCI-60 one-dose screen, 48 h (100 = growth as untreated, 0 = no growth, -100 = all killed)
Common to all, as to conditions: 10 µM unless noted

With `CS(=O)(=O)Nc1cc(-c2ccc3ncnc(Nc4ccc5c(cnn5Cc5ccccn5)c4)c3c2)cnc1Cl`, the growth is 90% in the assay with DU-145 prostate; 92.1% in the assay on K-562 leukemia; 39.5% in the assay with MALME-3M melanoma; 71.5% in the assay on MDA-MB-231 breast; 72.8% in the assay with RXF 393 renal; 51.5% in the assay with SF-268 CNS. Also, the growth in the assay on SF-295 CNS is 91.5%; in the assay on SF-539 CNS, 69.9%; with UACC-257 melanoma, 88.1%; in the assay with M14 melanoma, 75.5%; with HCT-15 colon, 99.2%; in the assay on HT29 colon, 80.7%. In addition, the growth in the assay with SNB-75 CNS is 16.2%; in the assay on SNB-19 CNS it was 80.6%; in the assay on U251 CNS, 81.5%; in the assay on PC-3 prostate, 72.8%; with SK-MEL-5 melanoma, 77.7%; in the assay on UACC-62 melanoma, 61.8%. The growth in the assay on LOX IMVI melanoma is 71%; in the assay on SK-MEL-28 melanoma it was 56.1%.
For the compound `COc1cccc(CNc2ncnc3c2ncn3C2OC(CO)C(O)C2O)c1O` (stereo not given), the growth with DU-145 prostate is 0.439% (active); in the assay on K-562 leukemia, 6.7% (active); in the assay with MALME-3M melanoma, -1.1% (active); with MDA-MB-231 breast, -46% (active); with RXF 393 renal, -13.3% (active); in the assay with SF-268 CNS it was 22.8%. For the same compound, the growth is -24.5% (active) with SF-295 CNS; -3.39% (active) with SF-539 CNS; 37.6% in the assay with UACC-257 melanoma; 18.5% in the assay on M14 melanoma; 4.06% (active) with HCT-15 colon; 26.5% with HT29 colon. Also, the growth in the assay on SNB-75 CNS is -12.4% (active); in the assay with SNB-19 CNS it was 31.2%; in the assay on U251 CNS, 12.6%; in the assay with PC-3 prostate it was 15.7%; in the assay with SK-MEL-5 melanoma, 14.4%; in the assay with UACC-62 melanoma it was 6.74% (active). Further, the results for the growth in the assay on LOX IMVI melanoma and in the assay on SK-MEL-28 melanoma were -0.915% (active) and 29%, respectively.
In the case of `CCCCCC(=O)OCC(=O)O[C@@H]1C[C@]2(C(C)C)O[C@@]1(C)[C@@H]1CC[C@@H](C)[C@H]1[C@@H]2OC(=O)/C=C/c1ccccc1`, the growth in the assay with DU-145 prostate was 73.4%; with K-562 leukemia it was 42.3%; in the assay on MALME-3M melanoma, 49.8%; in the assay with MDA-MB-231 breast, 83.6%; in the assay with RXF 393 renal, -2.83% (active); with SF-268 CNS, 54.4%. Also, the growth with SF-295 CNS was 90.2%; with SF-539 CNS it was 92.3%; in the assay on UACC-257 melanoma, 87.2%; in the assay with M14 melanoma, 69.1%; in the assay with HCT-15 colon, 68.8%; in the assay on HT29 colon, 56.1%. The growth with SNB-75 CNS is 89%; with SNB-19 CNS, 87%; in the assay on U251 CNS, 65.9%; with PC-3 prostate, 55.5%; in the assay with SK-MEL-5 melanoma it was 95.7%; with UACC-62 melanoma it was 62.1%. Besides, the growth in the assay with LOX IMVI melanoma was 68.6%; in the assay with SK-MEL-28 melanoma, 101%.
As for `N#C/C(=C\c1ccc(Br)cc1)n1nnc2ccc(F)cc21`, the growth in the assay with DU-145 prostate was 15.3%; with K-562 leukemia it was 3.46% (active); with MALME-3M melanoma it was -22.6% (active); with MDA-MB-231 breast, -11.4% (active); in the assay with RXF 393 renal, -41% (active); with SF-268 CNS, 42.5%. Besides, the growth is 44% in the assay with SF-295 CNS; -24.3% (active) with SF-539 CNS; 6.2% (active) in the assay on UACC-257 melanoma; -42.3% (active) with M14 melanoma; -18.2% (active) in the assay with HCT-15 colon; 3.64% (active) with HT29 colon. For the same compound, the growth in the assay on SNB-75 CNS was 0.279% (active); with SNB-19 CNS, 19.5%; in the assay with U251 CNS, 1.71% (active); in the assay on PC-3 prostate, 7.5% (active); in the assay with SK-MEL-5 melanoma, 6.12% (active); in the assay with UACC-62 melanoma it was -54.7% (active). The growth in the assay with LOX IMVI melanoma was -63.7% (active); with SK-MEL-28 melanoma, -5.29% (active).
`CCOC(=O)C1=C(NC)OCC1=O`: the growth with DU-145 prostate is 110%; with K-562 leukemia, 99%; in the assay with MALME-3M melanoma, 113%; in the assay on MDA-MB-231 breast, 107%; in the assay with RXF 393 renal it was 100%; with SF-268 CNS it was 98.6%. Also, the growth was 106% in the assay with SF-295 CNS; 104% in the assay on SF-539 CNS; 92.5% in the assay on UACC-257 melanoma; 102% in the assay on M14 melanoma; 111% in the assay on HCT-15 colon; 99.6% with HT29 colon. For the same compound, the growth is 99.1% in the assay on SNB-75 CNS; 109% in the assay with SNB-19 CNS; 96.5% with U251 CNS; 85.7% in the assay on PC-3 prostate; 93.4% in the assay with SK-MEL-5 melanoma; 103% with UACC-62 melanoma. In addition, the growth is 101% with LOX IMVI melanoma and 110% in the assay on SK-MEL-28 melanoma.
Consider `CCN(CC)CCOc1ccc(C(=C(C)c2ccc(Cl)cc2)c2ccc(OCCN(CC)CC)cc2)cc1`, for which the growth in the assay on DU-145 prostate was -36.4% (active); in the assay on K-562 leukemia, -37.2% (active); with MALME-3M melanoma, -84.1% (active); in the assay with MDA-MB-231 breast, -84.9% (active); in the assay on RXF 393 renal, -73.7% (active); in the assay on SF-268 CNS, -37.9% (active). Further, the growth in the assay on SF-295 CNS was -77.6% (active); with SF-539 CNS, -92.6% (active); in the assay on UACC-257 melanoma, -69.9% (active); with M14 melanoma it was -89.8% (active); in the assay on HCT-15 colon, -76.9% (active); in the assay with HT29 colon it was -74.8% (active). Moreover, the growth was -92.6% (active) in the assay with SNB-75 CNS; -81.8% (active) with SNB-19 CNS; -81.6% (active) with U251 CNS; -59.3% (active) with PC-3 prostate; -98% (active) in the assay on SK-MEL-5 melanoma; -78.1% (active) in the assay with UACC-62 melanoma. For the same compound, the growth with LOX IMVI melanoma and in the assay on SK-MEL-28 melanoma was -88.5% (active) in each case.
As to `Cc1ccc(Sc2oc(-c3ccc(C)cc3)nc2[P+](c2ccccc2)(c2ccccc2)c2ccccc2)cc1`, the growth in the assay with DU-145 prostate was 11.6%; in the assay on K-562 leukemia, 4.98% (active); in the assay on MALME-3M melanoma it was -41.1% (active); in the assay with MDA-MB-231 breast it was -12.5% (active); in the assay with RXF 393 renal, -18.8% (active); in the assay with SF-268 CNS it was 10.9%. Moreover, the growth with SF-295 CNS was 9.9% (active); in the assay on SF-539 CNS it was -5.1% (active); with UACC-257 melanoma, 0.818% (active); in the assay on M14 melanoma it was 7.37% (active); in the assay with HCT-15 colon, 0.625% (active); with HT29 colon, 1.95% (active). Moreover, the growth was -23.6% (active) in the assay with SNB-75 CNS; 14% in the assay with SNB-19 CNS; 12.9% in the assay with U251 CNS; 5.64% (active) in the assay on PC-3 prostate; -97.7% (active) with SK-MEL-5 melanoma; -38.1% (active) with UACC-62 melanoma. Moreover, the growth in the assay with LOX IMVI melanoma is -69.3% (active); with SK-MEL-28 melanoma, 17%.
